Drawing on PubChem BioAssay (NCATS), this text covers activity change, negative = inhibition and Potency for 45 molecules.

For experiment [1], the system named is Zika virus NS2B-NS3 protease. As to the kind of experiment: Primary screen GU AMC qHTS for Zika virus inhibitors (AID 1347154). Also: nearly all actives have a fitted effect of over 70% in size. Also: potency is read from the fitted curve at half-maximal effect.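 As to activity change, negative = inhibition: 0% = no-inhibitor control and -100% = no-enzyme control.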 An outline of the steps: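 Unlinked Zika NS2B hydrophilic domain/NS3 protease domain noncovalent complex (25 nM final) in 10 mM Tris-HCl pH 8.0, 0.01% Tween 20, with AMC peptide substrate. Fluorescence (ex 340, em 450 nm) change over 15 min, room temperature; percent inhibition fitted to 4-parameter Hill equation.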
For orientation: Quantitative high-throughput screening tests each substance at several concentrations.

Experiment [2] can be described thus: Primary qHTS for small molecule stabilizers of the endoplasmic reticulum resident proteome: Secreted ER Calcium Modulated Protein (SERCaMP) assay (AID 1508630). Also: % is scaled to controls: 0 for no effect and ±100 for the full control effect. The method, boiled down:
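GLuc-SERCaMP-expressing SH-SY5Y cells, pretreated 16 h with compound, are challenged with thapsigargin to empty ER calcium stores; after 4 h, coelenterazine is added directly to the medium and luminescence is imaged.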

Structures are written as SMILES. Results filed as inconclusive are left out. A number with no mark means an inactive call. Calls of active or inactive are those of the source. Calls follow the shape of the dose curve; as a rule, active = well fitted curve in the direction sought with a large enough effect; inconclusive = small, poorly fitted or top-dose-only effect, or another doubt; inactive = no such curve, though single readings can be large; an effect the other way counts as inactive or inconclusive. Where a SMILES comes first, the peptide text is derived from it.

Regarding `CNCC(=O)NCC(=O)N[C@@H](Cc1ccccc1)C(=O)N[C@@H](CC(C)C)C(=O)O` (HELM PEPTIDE1{[Sar].G.F.L}$$$$V2.0), the activity change, negative = inhibition in experiment [1] was 7.91% [at 6.83 µM]; in experiment [2], -6.57% [at 3.88 µM].
As to `CC(C)c1cnc(NC(=O)Cc2ccccc2)s1`, the Potency result in experiment [1] and in experiment [2] was “inactive” in each case.
In the case of `c1ccc2[nH]c(NCCCc3cnc[nH]3)nc2c1`, the Potency entry in experiment [1] and in experiment [2] was “inactive” throughout.
Take `C1CCC(NC(=NC2C3CC4CC(C3)CC2C4)N2CCOCC2)CC1` (stereo not given): the Potency entry in experiment [1] and in experiment [2] was “inactive” throughout.
In the case of `COC(=O)[C@@H]1[C@H]2C[C@H]3c4[nH]c5ccccc5c4CCN3C[C@H]2CC[C@@H]1O`, the Potency entry in experiment [1] and in experiment [2] was “inactive” each time.
For the molecule `Nc1nc2c(ncn2[C@@H]2O[C@H](COP(=O)(O)OP(=O)(O)OP(=O)(O)O)[C@@H](O)C2O)c(=O)[nH]1` (stereo not given in full), the Potency entry in experiment [1] and in experiment [2] was “inactive” throughout.
For `O=Cc1c2[nH]c3ccccc3c2cc2[nH]c3ccccc3c12`, the Potency result in experiment [1] and in experiment [2] was “inactive” each time.
For the molecule `Nc1cc(N2CCCCC2)nc(N)[n+]1OS(=O)(=O)[O-]`, the Potency entry in experiment [1] and in experiment [2] was “inactive” each time.
Take `CCCCC/C=C\C/C=C\CCCCCCCC(N)=O`: the activity change, negative = inhibition was 15% [at 6.83 µM] in experiment [1] and -21% [at 3.88 µM] in experiment [2].
As to `NCCNC(=O)Cc1ccc(NC(=O)Cc2ccc(Nc3ncnc4c3ncn4[C@@H]3O[C@H](CO)[C@@H](O)[C@H]3O)cc2)cc1`, the Potency entry in experiment [1] and in experiment [2] was “inactive” in each case.
Consider `CC(C)n1cnc2c(NCc3ccccc3)nc(NCCO)nc21`, for which the Potency entry in experiment [1] and in experiment [2] was “inactive” each time.
Regarding `CC1=C(/C=C/C(C)=C/C=C/C(C)=C/C(=O)O)C(C)(C)CCC1O` (stereo not given), the Potency result in experiment [1] and in experiment [2] was “inactive” each time.
Turning to `O=c1ncccn1[C@@H]1O[C@H](CO)C(O)[C@@H]1O` (stereo not given in full), the Potency result in experiment [1] and in experiment [2] was “inactive” in each case.
Regarding `COc1cccc2c1C(=O)c1c(O)c3c(c(O)c1C2=O)C[C@@](O)(C(=O)CO)C[C@@H]3O[C@@H]1C[C@H](N)[C@H](O)[C@H](C)O1`, the Potency result in experiment [1] and in experiment [2] was “inactive” each time.
Consider `CC(=O)N[C@@H](CSC/C=C(\C)CCC=C(C)C)C(=O)O`, for which the Potency entry in experiment [1] and in experiment [2] was “inactive” each time.
Turning to `CCCCCCCCCCCCCCC[C@@H](O)[C@H](CO)NC(C)=O`, the activity change, negative = inhibition in experiment [1] is 7.2% [at 6.83 µM]; in experiment [2], -11.4% [at 3.88 µM].
For `NC(C(=O)O)c1cccc(O)c1` (stereo not given), the Potency entry in experiment [1] and in experiment [2] was “inactive” throughout.
Turning to `OCc1cc2c(cn1)[nH]c1ccccc12`, the Potency in experiment [1] is 26.7 µM (active). Moreover, the Potency result in experiment [2] is “inactive”.
The like results for `C[C@@]12CCC[C@H]1C1CC[C@H]3C[C@H](O)CC[C@]3(C)C1CC2` (stereo not given in full) were, in that order, “inactive” and “inactive”.
The like results for `CC(CCCCC(=O)Nc1ccc(C(F)(F)F)cc1)NCCc1cnc[nH]1` (stereo not given) were, in that order, “inactive” and “inactive”.
The matching figures for `O=C(O)COc1ccc(OCCNC[C@H](O)COc2ccccc2)cc1`: “inactive” and “inactive”.
As for `CC(N)(C(=O)O)c1ccc(P(=O)(O)O)cc1` (stereo not given), the Potency result in experiment [1] and in experiment [2] was “inactive” each time.
Turning to `COc1ccc(C2CC(c3c(O)cc(C)oc3=O)=NCCS2)c(OC)c1` (stereo not given), the Potency entry in experiment [1] and in experiment [2] was “inactive” in each case.
Consider `C[C@H](NC(=O)CNC(=O)[C@@H](NC(=O)[C@H](Cc1ccccc1)NC(=O)CNC(=O)CNC(=O)[C@@H](N)Cc1ccccc1)[C@@H](C)O)C(=O)N[C@@H](CCCN=C(N)N)C(=O)N[C@@H](CCCCN)C(=O)N[C@@H](CO)C(=O)N[C@@H](C)C(=O)N[C@@H](CCCN=C(N)N)C(=O)N[C@H](CN)CCCCN` (HELM PEPTIDE1{F.G.G.F.T.G.A.R.K.S.A.R.[NCCCC[C@@H](CN)N[*:1]]}$$$$V2.0), for which the activity change, negative = inhibition was 1.78% [at 6.83 µM] in experiment [1] and -10.3% [at 3.88 µM] in experiment [2].
The like results for `CCCCCCCC/C=C\CCCCCCCC(=O)OC[C@H](CO)OC(C)=O` were, in that order, 16.8% [at 6.83 µM] and -28% [at 3.88 µM].
Consider `N[C@@]1(C(=O)O)CN[C@@H](C(=O)O)C1`, for which the Potency result in experiment [1] and in experiment [2] was “inactive” each time.
On to `N#CC(C#N)=C(N)/C(C#N)=C/c1ccc2[nH]ccc2c1`, for which the Potency entry in experiment [1] and in experiment [2] was “inactive” each time.
For the molecule `NC(=O)N/N=C/c1ccc(Oc2ccc(F)cc2)cc1`, the Potency entry in experiment [1] and in experiment [2] was “inactive” in each case.
On to `CC[C@]1(O)C[C@@H]2CN(CCc3c([nH]c4ccccc34)[C@@](C(=O)OC)(c3cc4c(cc3OC)N(C)C3[C@]45CCN4CC=C[C@](CC)(C45)[C@@H](OC(C)=O)[C@]3(O)C(=O)OC)C2)C1` (stereo not given in full), for which the Potency entry in experiment [1] and in experiment [2] was “inactive” each time.
Consider `CCCCCCCCCCCCC/C=C/[C@@H](O)[C@H](CO)NCCCCCCCC`, for which the activity change, negative = inhibition is 15.2% [at 6.83 µM] in experiment [1] and -10.1% [at 3.88 µM] in experiment [2].
The matching figures for `CCCCC/C=C/C=C1/C(=O)C=C[C@@H]1C/C=C\CCCC(=O)O`: 2.18% [at 6.83 µM] and -9.18% [at 3.88 µM].
The matching figures for `CCCCC/C=C\C/C=C\C/C=C\C=C\[C@@H](O)CCCC(=O)O`: 0.663% [at 0.59 µM] and -9.05% [at 0.478 µM].
As for `CCCCc1nc2ccn(CC(=O)N(C)C)c(=O)c2n1Cc1ccc(-c2ccccc2-c2nn[nH]n2)cc1`, the Potency result in experiment [1] and in experiment [2] was “inactive” throughout.
Take `CS(=O)(=O)Nc1c(O)ccc2c1CCCC2C1=NCCN1` (stereo not given): the Potency result in experiment [1] and in experiment [2] was “inactive” throughout.
With `CCCCCCCCCCCCCCC(F)C(=O)O` (stereo not given), the activity change, negative = inhibition was 19.7% [at 6.83 µM] in experiment [1] and 10.1% [at 3.88 µM] in experiment [2].
The matching figures for `CCCCCCCCCCCCC/C=C/[C@@H](O)[C@H](CO)NC(=O)CCCCCCC`: 11.7% [at 6.83 µM] and 18.1% [at 3.88 µM].
The matching figures for `C=C1/C(=C\C=C2/CCC[C@]3(C)C([C@H](C)CCCC(C)(C)O)CC[C@@H]23)C[C@@H](O)C[C@@H]1O` (stereo not given in full): 14.5% [at 6.83 µM] and -19.4% [at 3.88 µM].
The matching figures for `CCCCC[C@H](O)CC[C@H]1[C@H](O)CC(=O)[C@@H]1CCCCCCC(=O)O`: 15.4% [at 6.83 µM] and -15% [at 3.88 µM].
For the molecule `COC(=O)/C=C/c1ccc(C(=O)NCC(=O)N[C@@H](CCC(=O)OC)C(=O)N[C@@H](CC(C)C)C(N)=O)cc1`, the Potency result in experiment [1] and in experiment [2] was “inactive” in each case.
Take `CCCCCCCCCCCCC(O)C(=O)O` (stereo not given): the activity change, negative = inhibition in experiment [1] is 10.2% [at 6.83 µM]; in experiment [2], 56.7% [at 3.88 µM].
Take `COC(=O)/C=C/c1cccc(N(Cc2ccc(-c3ccc(N(C)C)cc3)cc2)C(=O)C2CCCCC2)c1`: the Potency result in experiment [1] and in experiment [2] was “inactive” in each case.
For the molecule `CCCN(C/C=C/I)C1CCc2cccc(O)c2C1` (stereo not given), the Potency entry in experiment [1] and in experiment [2] was “inactive” in each case.
Regarding `CSCC[C@@H](N)C(=O)O`, the Potency result in experiment [1] and in experiment [2] was “inactive” each time.
Regarding `CCCCCCCCCCCCCCCCCCc1ccc(C(=O)/C=C/C(=O)O)cc1`, the Potency result in experiment [1] and in experiment [2] was “inactive” in each case.
As for `N#C/C(=C\c1cc(Cl)cc(Cl)c1)c1cccnc1`, the Potency result in experiment [1] and in experiment [2] was “inactive” in each case.
